# Source: ChEMBL document CHEMBL5724796, “Tm Shift (DSF) assay results for EUbOPEN Chemogenomics Library” (2024)
# Residues, ends and D or L forms follow the SMILES beside them.
# Key:
# Settings in all cases: Compound concentration 20.0 uM
# [1] = biological target: Tyrosine-protein kinase ABL1 (Homo sapiens) (UniProt P00519)
# [2] = biological target: Bromodomain-containing protein 4 (Homo sapiens) (UniProt O60885)
# [3] = biological target: Cyclin-dependent kinase 2 (Homo sapiens) (UniProt P24941)
# [4] = biological target: Casein kinase I isoform delta (Homo sapiens) (UniProt P48730)
# Sequence of Casein kinase I isoform delta (Homo sapiens) (P48730 whole entry, looked up, canonical isoform): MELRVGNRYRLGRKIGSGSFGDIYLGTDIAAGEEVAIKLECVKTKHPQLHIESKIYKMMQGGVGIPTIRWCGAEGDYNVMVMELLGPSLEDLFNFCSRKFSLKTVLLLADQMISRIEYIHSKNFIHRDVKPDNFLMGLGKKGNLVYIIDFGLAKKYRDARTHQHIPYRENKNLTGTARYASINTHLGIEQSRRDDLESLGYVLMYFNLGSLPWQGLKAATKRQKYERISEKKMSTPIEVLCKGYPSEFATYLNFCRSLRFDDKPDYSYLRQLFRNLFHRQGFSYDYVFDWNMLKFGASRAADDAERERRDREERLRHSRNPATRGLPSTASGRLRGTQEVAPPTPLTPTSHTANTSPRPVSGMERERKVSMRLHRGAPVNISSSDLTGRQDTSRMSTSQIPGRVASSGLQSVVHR
# [5] = biological target: Glycogen synthase kinase-3 beta (Homo sapiens) (UniProt P49841)
# Sequence of Glycogen synthase kinase-3 beta (Homo sapiens) (P49841 whole entry, looked up): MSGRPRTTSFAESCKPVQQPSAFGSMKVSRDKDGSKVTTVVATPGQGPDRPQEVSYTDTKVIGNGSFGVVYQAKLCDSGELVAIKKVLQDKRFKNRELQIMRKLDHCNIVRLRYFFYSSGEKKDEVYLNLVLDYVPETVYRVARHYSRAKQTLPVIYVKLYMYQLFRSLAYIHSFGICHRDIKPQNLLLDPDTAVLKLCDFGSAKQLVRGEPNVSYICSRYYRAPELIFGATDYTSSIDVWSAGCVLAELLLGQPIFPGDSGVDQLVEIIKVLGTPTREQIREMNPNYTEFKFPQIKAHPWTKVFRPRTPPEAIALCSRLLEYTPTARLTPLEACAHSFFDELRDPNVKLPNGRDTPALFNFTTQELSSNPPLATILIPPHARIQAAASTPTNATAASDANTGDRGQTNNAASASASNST
# [6] = biological target: Mitogen-activated protein kinase 1 (Homo sapiens) (UniProt P28482)
# Sequence of Mitogen-activated protein kinase 1 (Homo sapiens) (P28482 whole entry): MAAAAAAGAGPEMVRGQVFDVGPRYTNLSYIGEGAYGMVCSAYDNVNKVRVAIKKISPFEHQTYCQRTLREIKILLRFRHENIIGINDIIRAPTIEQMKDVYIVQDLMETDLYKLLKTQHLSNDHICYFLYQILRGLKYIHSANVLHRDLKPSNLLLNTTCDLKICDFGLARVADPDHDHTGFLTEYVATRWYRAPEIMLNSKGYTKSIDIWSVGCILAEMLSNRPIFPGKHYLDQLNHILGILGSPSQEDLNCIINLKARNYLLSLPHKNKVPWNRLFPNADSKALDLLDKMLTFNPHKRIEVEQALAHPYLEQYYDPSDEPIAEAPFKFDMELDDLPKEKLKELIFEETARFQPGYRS
# [7] = biological target: T1, Aurora kinase A (Homo sapiens) (UniProt O14965)
# T1 sequence (whole entry): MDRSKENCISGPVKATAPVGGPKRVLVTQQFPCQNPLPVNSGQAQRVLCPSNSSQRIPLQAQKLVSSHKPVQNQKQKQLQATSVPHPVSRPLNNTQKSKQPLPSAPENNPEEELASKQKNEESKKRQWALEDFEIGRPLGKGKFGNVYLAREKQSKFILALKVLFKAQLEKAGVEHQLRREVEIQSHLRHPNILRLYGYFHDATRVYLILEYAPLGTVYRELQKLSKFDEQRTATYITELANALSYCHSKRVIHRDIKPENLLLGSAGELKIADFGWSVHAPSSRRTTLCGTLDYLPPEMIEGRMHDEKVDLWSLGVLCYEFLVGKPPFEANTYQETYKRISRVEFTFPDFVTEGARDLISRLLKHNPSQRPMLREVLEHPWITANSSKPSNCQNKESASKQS
# [8] = biological target: T2, Transcription intermediary factor 1-alpha (Homo sapiens) (UniProt O15164)
# T2 sequence (whole entry): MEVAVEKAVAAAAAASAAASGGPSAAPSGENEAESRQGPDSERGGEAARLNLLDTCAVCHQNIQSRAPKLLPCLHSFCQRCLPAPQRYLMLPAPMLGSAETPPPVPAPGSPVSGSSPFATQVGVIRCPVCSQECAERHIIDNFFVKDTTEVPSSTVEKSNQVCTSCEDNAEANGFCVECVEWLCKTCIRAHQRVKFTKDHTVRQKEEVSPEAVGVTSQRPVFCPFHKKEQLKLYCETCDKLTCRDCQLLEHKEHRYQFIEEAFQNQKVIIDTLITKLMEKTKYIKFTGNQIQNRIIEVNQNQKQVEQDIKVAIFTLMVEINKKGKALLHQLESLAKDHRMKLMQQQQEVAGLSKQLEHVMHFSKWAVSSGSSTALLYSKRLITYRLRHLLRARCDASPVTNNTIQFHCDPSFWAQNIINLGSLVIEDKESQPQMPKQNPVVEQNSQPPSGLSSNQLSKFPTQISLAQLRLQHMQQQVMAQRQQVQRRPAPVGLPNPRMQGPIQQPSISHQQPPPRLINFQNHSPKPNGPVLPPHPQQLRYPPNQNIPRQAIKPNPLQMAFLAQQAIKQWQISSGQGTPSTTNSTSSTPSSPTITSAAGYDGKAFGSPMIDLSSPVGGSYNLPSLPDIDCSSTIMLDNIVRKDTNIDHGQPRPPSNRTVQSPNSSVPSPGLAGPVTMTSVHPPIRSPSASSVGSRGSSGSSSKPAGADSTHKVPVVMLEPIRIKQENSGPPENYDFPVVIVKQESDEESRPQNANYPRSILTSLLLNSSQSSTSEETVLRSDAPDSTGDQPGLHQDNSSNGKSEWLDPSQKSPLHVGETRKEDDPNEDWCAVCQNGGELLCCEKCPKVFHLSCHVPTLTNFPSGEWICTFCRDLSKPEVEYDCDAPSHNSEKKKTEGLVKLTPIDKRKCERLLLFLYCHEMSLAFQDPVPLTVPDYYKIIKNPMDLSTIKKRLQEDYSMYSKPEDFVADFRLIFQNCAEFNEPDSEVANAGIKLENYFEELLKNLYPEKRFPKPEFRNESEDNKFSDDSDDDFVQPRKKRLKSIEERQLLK
# Sequence of Tyrosine-protein kinase ABL1 (Homo sapiens) (P00519 whole entry): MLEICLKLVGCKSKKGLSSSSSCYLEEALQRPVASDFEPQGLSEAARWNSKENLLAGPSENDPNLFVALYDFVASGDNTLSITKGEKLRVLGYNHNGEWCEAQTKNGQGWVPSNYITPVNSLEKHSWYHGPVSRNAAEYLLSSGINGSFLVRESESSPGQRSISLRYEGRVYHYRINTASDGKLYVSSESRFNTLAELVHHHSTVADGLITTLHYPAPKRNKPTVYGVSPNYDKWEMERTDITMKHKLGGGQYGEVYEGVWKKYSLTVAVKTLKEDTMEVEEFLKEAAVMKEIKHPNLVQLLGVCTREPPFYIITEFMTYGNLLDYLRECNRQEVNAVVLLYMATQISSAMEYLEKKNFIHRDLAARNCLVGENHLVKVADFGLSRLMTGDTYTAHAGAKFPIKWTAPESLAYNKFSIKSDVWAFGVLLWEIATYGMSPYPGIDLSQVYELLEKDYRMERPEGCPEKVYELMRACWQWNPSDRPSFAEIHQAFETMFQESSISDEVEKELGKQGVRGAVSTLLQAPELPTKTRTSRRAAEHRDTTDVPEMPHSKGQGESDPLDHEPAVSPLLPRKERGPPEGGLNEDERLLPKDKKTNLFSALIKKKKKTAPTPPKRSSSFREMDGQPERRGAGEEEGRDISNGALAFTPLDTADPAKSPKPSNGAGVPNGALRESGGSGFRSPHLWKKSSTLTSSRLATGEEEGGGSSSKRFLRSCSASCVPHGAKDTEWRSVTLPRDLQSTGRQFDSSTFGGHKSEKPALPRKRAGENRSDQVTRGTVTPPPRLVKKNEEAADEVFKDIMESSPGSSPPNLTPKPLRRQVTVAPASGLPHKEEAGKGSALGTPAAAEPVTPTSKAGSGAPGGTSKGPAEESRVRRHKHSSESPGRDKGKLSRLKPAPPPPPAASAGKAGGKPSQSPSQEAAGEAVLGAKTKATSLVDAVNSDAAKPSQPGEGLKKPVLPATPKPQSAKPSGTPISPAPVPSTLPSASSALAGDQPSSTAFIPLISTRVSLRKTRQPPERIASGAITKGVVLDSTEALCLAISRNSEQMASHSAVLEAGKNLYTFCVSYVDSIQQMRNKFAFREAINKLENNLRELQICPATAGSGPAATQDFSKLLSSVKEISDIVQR
Compound,ΔTm [1],ΔTm [2],ΔTm [3],ΔTm [4],ΔTm [5],ΔTm [6],ΔTm [7],ΔTm [8]
CN1CCc2c(n(Cc3ccc(C(=O)NO)cc3)c3ccccc23)C1,0.24 °C,-1.44 °C,0.56 °C,-0.06 °C,-0.89 °C,0.14 °C,-0.37 °C,-1.21 °C
O=C(O)/C(S)=C/c1c[nH]c2ccc(F)cc12,-1 °C,-4.6 °C,-0.97 °C,0.7 °C,-0.98 °C,0.11 °C,0.25 °C,-2.02 °C
Cc1cc(/N=N/c2ccc(S(=O)(=O)NC3CCCC3)cc2)c(N)cc1O,0.4 °C,7.29 °C,4.93 °C,1.1 °C,4.28 °C,2.73 °C,0.42 °C,2.48 °C
O=C(O)C1=CCCN(CCON=C(c2ccccc2)c2ccccc2)C1,0.08 °C,-0.61 °C,0.73 °C,-0.14 °C,0 °C,0.02 °C,-1.31 °C,1.41 °C
O=C(NO)c1ccc(CN2CCCc3cc(Cl)ccc32)cc1,0.31 °C,-1.3 °C,-0.96 °C,-0.07 °C,0.96 °C,-0.12 °C,-0.45 °C,-1.53 °C
Oc1ccc(-c2c(-c3ccccc3)nn3c(C(F)(F)F)cc(C(F)(F)F)nc23)cc1,2.06 °C,-1.27 °C,0.46 °C,0.39 °C,-0.06 °C,-0.2 °C,-0.53 °C,-0.6 °C
CC[C@H](C)[C@H](NC(=O)[C@H](CCC(=O)O)NC(=O)[C@@H](NC(C)=O)C(C)C)C(=O)N[C@H](C=O)CC(=O)O (Ac-VEID-aldehyde),-0.05 °C,-2.59 °C,-0.23 °C,-0.08 °C,-0.35 °C,-0.47 °C,-1.47 °C,-0.43 °C
N#C[C@@H]1CCCN1C(=O)[C@@H]1CCCN1C(=O)CCCc1ccccc1,0.07 °C,-2.61 °C,0.09 °C,0.05 °C,-0.27 °C,0.11 °C,-1.43 °C,-0.5 °C
C[C@@H]1CN(c2ncc(Cl)c(Nc3ccc4c(c3)n(CCC(C)(C)O)c(=O)n4C)n2)C[C@H](C)C1(F)F,-0.67 °C,0.35 °C,1.82 °C,-0.69 °C,4.11 °C,-8.12 °C,4 °C,2.58 °C
Cc1cc2cc(NS(=O)(=O)c3ccc(C#N)cc3)ccc2n(C)c1=O,0.57 °C,-0.91 °C,0.09 °C,0.09 °C,0.03 °C,-3 °C,-1.09 °C,0.17 °C
